# Unmarked numbers belong to inactive results. Active and inactive are the calls of the source. The rule behind the calls is not given here.
# Test system: HIV-1 nucleocapsid protein NCp7 (binding to TG oligonucleotide)
# Assay: HIV Nucleocapsid (AID 346);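 note: potency is for inhibitors that block NC binding and lower polarization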
# Conditions: HIV-1 NC / fluorescein-TGTGTGTG probe, fluorescence polarization
# How it was run: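 10 nM TG4xF probe with 100 nM nucleocapsid protein in high-salt Hepes pH 7.5 (250mM NaCl) containing 1uM ZnCl2 and reducing agents. Compound inhibition of binding was read as fluorescein polarization after 1 hr at room temperature.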
# Potency is the fitted concentration of half-maximal effect.
row,SMILES,Potency
1,COc1cccc(Cn2c(=O)c(C)nc3cnc(OCc4ccccc4)nc32)c1,> 20 µM
2,O=C(Oc1ccccc1)N1CCC2(CC1)CCN(c1ccncc1)CC2,> 20 µM
3,CN(C)c1ccc(-c2cc(N(C)Cc3ccco3)ncn2)cc1,> 20 µM
4,O=C(c1ccncc1)N1CCC2(CCCN(c3ccccn3)C2)CC1,> 20 µM
5,COCC(=O)N1CCC[C@@]2(CCN(C(c3ccccc3)c3ccccc3)C2)C1,> 20 µM
6,COc1cccc(Cn2c(=O)c(-c3ccc(Cl)cc3)nc3cnc(N4CCOCC4)nc32)c1,> 20 µM
7,CCNc1ncc2nc(-c3cccs3)c(=O)n(Cc3ccc(F)cc3)c2n1,> 20 µM
8,O=S(=O)(c1ccccc1)N1CCC2(CCCN(Cc3ccccc3)C2)CC1,> 20 µM
9,CS(=O)(=O)Nc1cccc(-c2ccc3ncnc(NC4CC4)c3c2)c1,> 20 µM
10,COc1cccc(Cn2c(=O)cnc3cnc(Nc4ccccc4)nc32)c1,4.95 µM (active)
11,COc1ccc(-n2c(=O)c(-c3ccccc3)nc3cncnc32)cc1,> 20 µM
12,CN1CCN(c2ncncc2-c2cccnc2)CC1,> 20 µM
13,Cn1cc(-c2nc3cnc(Oc4ccccc4)nc3n(C3CC3)c2=O)c2ccccc21,> 20 µM
14,COc1ccc(Oc2ncc3ncc(=O)n(Cc4ccc(F)cc4)c3n2)cc1,> 20 µM
15,COc1ccc(-n2c(=O)c(-c3cn(C)c4ccccc34)nc3cnc(N4CCNCC4)nc32)cc1,> 4 µM
